Reference: PubChem BioAssay (EPA / NIEHS)
“And” between values parts separate entries of the source, which are not always exact repeats. Identical values can stand only once. Inconclusive results are not listed. More than one record can exist for a structure, and the calls need not agree. The source made the active and inactive calls. Rule for the calls, unless noted: active = hit-call score of the fitted dose curve at least 0.9, where 1 is the maximum; inactive = score below 0.9.

Tests used:
[1] = read-out: Monocyte Chemoattractant Protein-1 (MCP1), CCL2 (gene 6347); assay: BSK_LPS_MCP1: BioMAP Diversity Plus: LPS Assay for Monocyte Chemoattractant Protein-1 (MCP1) Biomarker Activity (AID 2283081); conditions: primary human HUVEC with PBMC; actives raise or lower the signal;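 for AC50: secreted MCP-1 protein quantified by ELISA in culture supernatant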
Summary of the method: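 Human umbilical vein endothelial cells co-cultured with PBMC, LPS-stimulated; secreted MCP-1 measured by ELISA 24 h after compound addition. Bidirectional curve fitting against DMSO baseline; SRB total-protein staining in parallel cultures for cytotoxicity.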

[2] = BSK_LPS_PGE2: BioMAP Diversity Plus: LPS Assay for Prostaglandin E2 (PGE2) Biomarker Activity (AID 2283082); conditions: primary human HUVEC with PBMC; actives raise or lower the signal;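 for AC50: secreted prostaglandin E2 measured by ELISA in LPS-stimulated co-culture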
Summary of the method: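 Endpoint derived from bidirectional curve fitting versus DMSO of ELISA-measured PGE2 in LPS-stimulated human primary vascular co-culture (HUVEC with PBMC) harvested at 24 h.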

[3] = read-out: Macrophage colony-stimulating factor (MCSF), CSF1 (gene 1435); assay: BSK_LPS_MCSF: BioMAP Diversity Plus: LPS Assay for Macrophage colony-stimulating factor (MCSF) Biomarker Activity (AID 2283083); conditions: primary human HUVEC with PBMC; actives raise or lower the signal
Summary of the method: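 HUVEC–PBMC co-culture, M-CSF measured by ELISA 24 h after chemical dosing. Fitted in both directions relative to DMSO as negative control; overt cytotoxicity assessed by SRB total-protein staining in parallel cultures.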

[4] = read-out: Tissue Factor, F3 (gene 2152); assay: BSK_LPS_TissueFactor: BioMAP Diversity Plus: LPS Assay for Tissue Factor Biomarker Activity (AID 2283084); conditions: primary human HUVEC with PBMC; actives raise or lower the signal
Summary of the method: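 Human umbilical vein endothelial cells co-cultured with PBMC were dosed with compound. Cell-surface CD142 was measured by ELISA 24 h later. Activity was fitted bidirectionally against DMSO, with SRB total-protein staining in parallel cultures for cytotoxicity.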

[5] = read-out: Tumor necrosis factor (Homo sapiens) (UniProt P01375); assay: BSK_LPS_TNFa: BioMAP Diversity Plus: LPS Assay for Tumour Necrosis Factor alpha (TNFa) Biomarker Activity (AID 2283085); conditions: primary human HUVEC with PBMC; actives raise or lower the signal
Summary of the method: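 Primary human vascular co-culture of HUVEC and PBMC; TNFa ELISA 24 h after treatment, analysed as increase or decrease relative to DMSO control.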

[6] = read-out: Vascular cell adhesion molecule 1 (VCAM1), VCAM1 (gene 7412); assay: BSK_LPS_VCAM1: BioMAP Diversity Plus: LPS Assay for Vascular cell adhesion molecule 1 (VCAM1) Biomarker Activity (AID 2283086); conditions: primary human HUVEC with PBMC; actives raise or lower the signal
Summary of the method: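 Primary human vascular co-culture (umbilical vein endothelium plus PBMC) stimulated with LPS received chemical; 24 h later VCAM-1 was read by ELISA. Overt cytotoxicity was assessed by sulforhodamine B staining of parallel cultures at the same time point.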

CD38, CD38 (gene 952) = assay: BSK_SAg_CD38: BioMAP Diversity Plus: SAg Assay for CD38 Biomarker Activity (AID 2283087); conditions: primary human HUVEC with PBMC; actives raise or lower the signal
Summary of the method: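 Fluorescence ELISA of cell-surface CD38 served as the read-out, with either increase or decrease fitted against DMSO controls. Cells were a human umbilical vein endothelium plus PBMC co-culture under SEB/TSST-1 stimulation, measured 24 h after dosing.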

CD40, CD40 (gene 958) = assay: BSK_SAg_CD40: BioMAP Diversity Plus: SAg Assay for CD40 Biomarker Activity (AID 2283088); conditions: primary human HUVEC with PBMC; actives raise or lower the signal
Summary of the method: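 HUVEC plus PBMC co-culture, superantigen-activated, with CD40 read by ELISA 24 h after dosing. Curves fitted in both directions against DMSO. Overt cytotoxicity checked by parallel SRB total-protein staining.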

CD69, CD69 (gene 969) = assay: BSK_SAg_CD69: BioMAP Diversity Plus: SAg Assay for CD69 Biomarker Activity (AID 2283089); conditions: primary human HUVEC with PBMC; actives raise or lower the signal;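 for AC50: cell surface CD69 protein quantified by ELISA with fluorescence detection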
Summary of the method: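 Values derive from bidirectional fitting relative to DMSO vehicle. Cells: umbilical vein endothelium plus peripheral blood mononuclear cells, treated 24 h before fluorescent ELISA for CD69.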

[7] = read-out: Monocyte Chemoattractant Protein-1 (MCP1), CCL2 (gene 6347); assay: BSK_SAg_MCP1: BioMAP Diversity Plus: SAg Assay for Monocyte Chemoattractant Protein-1 (MCP1) Biomarker Activity (AID 2283090); conditions: primary human HUVEC with PBMC; actives raise or lower the signal
Summary of the method: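 MCP-1 levels in the endothelial–PBMC SAg co-culture were quantified by ELISA at 24 h post-dosing; both increases and decreases versus DMSO scored. Cytotoxicity monitored by SRB total protein in parallel cultures.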

[8] = read-out: E-selectin (Homo sapiens) (UniProt P16581); assay: BSK_SAg_Eselectin: BioMAP Diversity Plus: SAg Assay for Eselectin Biomarker Activity (AID 2283091); conditions: primary human HUVEC with PBMC; actives raise or lower the signal
Summary of the method: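 Human umbilical vein endothelial cells co-cultured with peripheral blood mononuclear cells, SAg system. E-selectin is measured by ELISA 24 h after dosing and fitted bidirectionally against DMSO. Cytotoxicity is checked by SRB staining of parallel cultures.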

[9] = BSK_SAg_PBMCCytotoxicity: PBMC Cytotoxicity Assessment in the BioMAP Diversity Plus: SAg Assay (AID 2283093); conditions: primary human HUVEC with PBMC;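 note: PBMC viability measured as Alamar Blue reduction fluorescence at 546/580 nm; fitted both ways against DMSO so a hit may be loss or gain of signal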;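 for AC50: PBMC superantigen activated with SEB plus TSST-1 one hour after compound addition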
Summary of the method: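 HUVEC/PBMC co-culture; PBMC exposed to chemical 1 h before SEB and TSST-1 activation (20 ng/mL each), incubated 90 h, then Alamar Blue 6 h, fluorescence 546/580 nm. Bidirectional fit versus DMSO baseline.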

[10] = read-out: Interleukin-8 (IL8), CXCL8 (gene 3576); assay: BSK_SAg_IL8: BioMAP Diversity Plus: SAg Assay for Interleukin-8 (IL8) Biomarker Activity (AID 2283094); conditions: primary human HUVEC with PBMC; actives raise or lower the signal
Summary of the method: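 In this co-culture of human umbilical vein endothelium with peripheral blood mononuclear cells, IL-8 is assayed by ELISA at 24 h. DMSO serves as baseline for bidirectional curve fitting.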

[11] = BSK_SAg_Proliferation: Cell Proliferation Assessment in the BioMAP Diversity Plus: SAg Assay (AID 2283095); conditions: primary human HUVEC with PBMC;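 note: relative cell number as total protein by SRB absorbance in sub-confluent culture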
Summary of the method: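 Readout is SRB-stained protein (560 nm) in a primary human HUVEC and PBMC co-culture; sub-confluent cultures are read at 96 h. Activity is fitted bidirectionally using DMSO as baseline.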

[12] = BSK_SAg_SRB: Viability Assessment in the BioMAP Diversity Plus: SAg Assay (AID 2283096); conditions: primary human HUVEC with PBMC;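 note: cells read one day after compound addition; hits may be either gain or loss of signal compared with DMSO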
Summary of the method: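 Human umbilical vein endothelial cells co-cultured with PBMC, read 24 h after compound dosing. Total protein measured by sulforhodamine B staining (0.1% SRB after 10% TCA fixation, absorbance 560 nm); bidirectional fit versus DMSO baseline.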

[13] = read-out: Monokine induced gamma interferon (MIG), CXCL9 (gene 4283); assay: BSK_SAg_MIG: BioMAP Diversity Plus: SAg Assay for Monokine induced gamma interferon (MIG) Biomarker Activity (AID 2283092); conditions: primary human HUVEC with PBMC; actives raise or lower the signal
Summary of the method: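 Values reflect bidirectional fitting of ELISA-measured MIG against DMSO vehicle, taken 24 h after dosing of a co-culture of human umbilical vein endothelial cells and peripheral blood mononuclear cells.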

[14] = target: human CYP19A1, CYP19A1 (gene 1588) (UniProt P11511); assay: NVS_ADME_hCYP19A1: NovaScreen (NVS) CYP450-related Enzyme Activity (ADME) Assay for human CYP19A1 (AID 2283098; active = hit-call score of the fitted dose curve at least 0.9, where 1 is the maximum)
Summary of the method: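 Recombinant enzyme in a cell-free format, read 0.5 h after dosing by fluorescence from a fluorogenic substrate. Loss of signal was fitted against acetonitrile as baseline. Primary screen in duplicate at 10 uM, actives then tested in concentration series.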

[15] = target: human CYP1A1, CYP1A1 (gene 1543) (UniProt P04798); assay: NVS_ADME_hCYP1A1: NovaScreen (NVS) CYP450-related Enzyme Activity (ADME) Assay for human CYP1A1 (AID 2283100; active = hit-call score of the fitted dose curve at least 0.9, where 1 is the maximum)
Summary of the method: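 Recombinant CYP1A1 with a fluorogenic substrate, cell-free, read 1 h after dosing; acetonitrile as negative control. Single-concentration screen at 10 uM in duplicate, then concentration-response up to 20 uM for chemicals meeting ~30% inhibition threshold.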

[16] = target: human CYP2B6, CYP2B6 (gene 1555) (UniProt P20813); assay: NVS_ADME_hCYP2B6: NovaScreen (NVS) CYP450-related Enzyme Activity (ADME) Assay for human CYP2B6 (AID 2283101; active = hit-call score of the fitted dose curve at least 0.9, where 1 is the maximum)
Summary of the method: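 Compounds were first screened in duplicate at 10 uM against recombinant enzyme, with the fluorescent product measured after 1 hour. Active compounds were retested over a concentration series. Loss of fluorescence versus acetonitrile control was scored as reduced enzyme activity.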

Measured: AC50

Tumor necrosis factor (Homo sapiens), sequence (P01375 whole entry, looked up): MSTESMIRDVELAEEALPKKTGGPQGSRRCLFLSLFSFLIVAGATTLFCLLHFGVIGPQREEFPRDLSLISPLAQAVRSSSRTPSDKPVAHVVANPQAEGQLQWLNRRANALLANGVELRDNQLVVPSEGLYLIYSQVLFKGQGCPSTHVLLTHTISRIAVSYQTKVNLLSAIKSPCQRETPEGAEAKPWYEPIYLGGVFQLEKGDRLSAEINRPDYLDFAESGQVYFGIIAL
E-selectin (Homo sapiens), sequence (P16581 whole entry, looked up): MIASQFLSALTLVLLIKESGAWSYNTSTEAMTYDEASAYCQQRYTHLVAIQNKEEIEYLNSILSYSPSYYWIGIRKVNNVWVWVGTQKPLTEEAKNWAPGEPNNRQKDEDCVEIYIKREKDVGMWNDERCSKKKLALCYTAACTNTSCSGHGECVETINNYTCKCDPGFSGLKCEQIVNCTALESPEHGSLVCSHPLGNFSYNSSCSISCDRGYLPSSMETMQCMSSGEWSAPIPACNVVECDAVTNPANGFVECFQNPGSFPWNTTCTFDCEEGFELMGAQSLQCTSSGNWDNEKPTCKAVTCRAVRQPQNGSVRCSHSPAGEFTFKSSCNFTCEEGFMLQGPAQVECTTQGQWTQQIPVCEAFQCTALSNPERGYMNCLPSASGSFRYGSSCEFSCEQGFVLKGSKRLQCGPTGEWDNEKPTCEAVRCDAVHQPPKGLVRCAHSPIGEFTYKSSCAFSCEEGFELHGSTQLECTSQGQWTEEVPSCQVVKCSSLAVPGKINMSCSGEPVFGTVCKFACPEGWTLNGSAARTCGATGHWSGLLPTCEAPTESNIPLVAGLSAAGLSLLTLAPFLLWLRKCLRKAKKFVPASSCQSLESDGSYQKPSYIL
human CYP19A1, CYP19A1 (gene 1588), sequence (P11511 whole entry, looked up): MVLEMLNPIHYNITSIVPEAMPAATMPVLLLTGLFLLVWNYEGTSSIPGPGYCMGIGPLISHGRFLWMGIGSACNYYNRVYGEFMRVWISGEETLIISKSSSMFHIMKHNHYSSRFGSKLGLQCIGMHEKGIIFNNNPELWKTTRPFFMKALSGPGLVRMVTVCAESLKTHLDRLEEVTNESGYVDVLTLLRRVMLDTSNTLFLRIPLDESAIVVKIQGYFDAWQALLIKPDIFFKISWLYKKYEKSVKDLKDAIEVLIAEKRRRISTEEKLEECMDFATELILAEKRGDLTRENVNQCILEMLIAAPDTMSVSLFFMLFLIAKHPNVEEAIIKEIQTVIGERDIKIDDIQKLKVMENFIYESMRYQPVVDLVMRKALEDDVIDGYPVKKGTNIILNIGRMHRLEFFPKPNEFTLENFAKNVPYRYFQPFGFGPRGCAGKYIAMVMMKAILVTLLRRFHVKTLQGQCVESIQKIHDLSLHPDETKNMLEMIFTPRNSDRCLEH
human CYP1A1, CYP1A1 (gene 1543), sequence (P04798 whole entry, looked up): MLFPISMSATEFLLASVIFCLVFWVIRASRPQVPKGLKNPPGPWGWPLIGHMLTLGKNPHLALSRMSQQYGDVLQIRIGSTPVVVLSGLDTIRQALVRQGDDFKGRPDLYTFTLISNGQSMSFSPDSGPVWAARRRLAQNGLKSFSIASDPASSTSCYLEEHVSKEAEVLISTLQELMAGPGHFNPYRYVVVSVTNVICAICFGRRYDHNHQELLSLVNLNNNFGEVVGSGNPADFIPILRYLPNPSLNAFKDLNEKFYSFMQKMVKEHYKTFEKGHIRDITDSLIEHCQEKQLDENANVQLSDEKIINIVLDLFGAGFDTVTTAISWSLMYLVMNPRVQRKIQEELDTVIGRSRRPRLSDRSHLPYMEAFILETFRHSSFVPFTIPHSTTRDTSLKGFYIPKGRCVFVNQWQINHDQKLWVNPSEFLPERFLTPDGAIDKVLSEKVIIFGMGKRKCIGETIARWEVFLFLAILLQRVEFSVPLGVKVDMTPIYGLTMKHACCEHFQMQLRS
human CYP2B6, CYP2B6 (gene 1555), sequence (P20813 whole entry, looked up): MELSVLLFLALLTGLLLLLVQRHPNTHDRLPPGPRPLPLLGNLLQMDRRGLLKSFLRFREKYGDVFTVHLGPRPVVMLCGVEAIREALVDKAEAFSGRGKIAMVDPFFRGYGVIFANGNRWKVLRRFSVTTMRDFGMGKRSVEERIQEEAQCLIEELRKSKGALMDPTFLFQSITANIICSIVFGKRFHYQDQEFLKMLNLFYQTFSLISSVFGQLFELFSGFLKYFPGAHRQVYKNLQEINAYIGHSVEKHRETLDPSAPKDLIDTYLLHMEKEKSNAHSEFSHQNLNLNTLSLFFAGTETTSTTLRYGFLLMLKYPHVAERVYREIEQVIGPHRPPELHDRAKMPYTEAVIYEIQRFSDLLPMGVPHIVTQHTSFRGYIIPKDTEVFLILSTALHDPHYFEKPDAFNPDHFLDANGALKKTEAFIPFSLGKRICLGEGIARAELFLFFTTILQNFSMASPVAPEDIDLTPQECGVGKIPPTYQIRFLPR

CN(C)C=O
not listed: [13] | [14] | [15] | [16]
inactive: all other assays above

N#C[C@@H]1CC(F)(F)CN1C(=O)CNC1CC2CCC(C1)N2c1ncccn1 (stereo partly drawn)
inactive: [1] | [4] | [5] | [6] | [8]
active: [2] 0.939 µM | [3] 2.33 µM | CD38, CD38 (gene 952) 4.4 µM | CD40, CD40 (gene 958) 4.8 µM | CD69, CD69 (gene 969) 4.59 µM | [7] 6.57 µM | [9] 8.08 µM | [10] 7.82 µM | [11] 9.88 µM | [12] 5.45 µM

C=C(C)C(=O)OCCC(F)(F)C(F)(F)C(F)(F)C(F)(F)C(F)(F)C(F)(F)F
inactive: [1] | [2] | [3] | [4] | [6] | CD38, CD38 (gene 952) | CD40, CD40 (gene 958) | CD69, CD69 (gene 969) | [7] | [8] | [13] | [9] | [10] | [11] | [12] | [14]
active: [11] 11.2 µM

CCCOc1sc(C(=O)N2CCC(c3cc(CN)ccc3F)CC2)c(C)c1Br
inactive: [15]
active: [1] 9.2 µM | [2] 12.5 µM | [3] 10.7 µM | [4] 13.1 µM | [5] 13.4 µM | [6] 7.57 µM | CD38, CD38 (gene 952) 6.1 µM | CD40, CD40 (gene 958) 9.53 µM | CD69, CD69 (gene 969) 8.27 µM | [7] 8.39 µM | [8] 6.75 µM | [9] 6.22 µM | [10] 7.78 µM | [11] 5.11 µM | [12] 6.68 µM | [16] 8.64 µM

OCCC(F)(F)C(F)(F)C(F)(F)C(F)(F)C(F)(F)C(F)(F)C(F)(F)C(F)(F)F
active: [1] 30.8 µM and 21.8 µM | [3] 43.2 µM and 5.95 µM | [4] 45.6 µM | [6] 24.3 µM and 33.3 µM and 18.8 µM | CD38, CD38 (gene 952) 29.1 µM and 27.8 µM | CD40, CD40 (gene 958) 29.1 µM and 23.8 µM | CD69, CD69 (gene 969) 26 µM and 38.3 µM | [7] 43 µM and 23.1 µM | [8] 39.2 µM and 31.9 µM | [9] 23.4 µM and 10 µM and 10.8 µM | [10] 41.5 µM and 24.6 µM | [11] 20 µM and 14.1 µM and 10.9 µM | [12] 17.2 µM and 21.1 µM
inactive: [1] | [2] | [3] | [4] | CD38, CD38 (gene 952) | CD40, CD40 (gene 958) | CD69, CD69 (gene 969) | [7] | [8] | [10] | [12]

CCCCOCCO
not listed: [13] | [14] | [15] | [16]
inactive: all other assays above
